From PubChem BioAssay AID1159580 (chemical genetic matrix, 2015)
The campaign covered roughly 5,500 compounds. About 2,000 (36%) were called active. Not shown: some 18% with an inconclusive outcome. Cut-off read from the data, not from the text of the source: active = normalized growth mostly below about 0.91 (no sharp cut-off); inconclusive = no clear call, values can overlap the other calls; inactive = mostly above about 0.92. The list shows a part of the results.

Assay: chemical genetic growth profiling, strain panel (AID 1159580);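 note: tested at 20 µM; growth read once vehicle control cultures reached saturation at 30 °C; 1 = growth at the plate median or of vehicle wells; lower values mean less growth of the strain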
Details: S. cerevisiae deletion strains, growth OD

Measured: normalized growth

COc1ccc([C@H]2Oc3c(I)c(OC)cc(OC)c3C[C@@H]2O)cc1OC
inactive: locus YAL021C, strain ccr4, hits give low values 1.01 | locus YAL026C, strain drs2, hits give low values 1.01 | locus YAL030W, strain snc1, hits give low values 1.01 | locus YBL061C, strain skt5, hits give low values 1.01 | locus YBR009C, strain hhf1, hits give low values 1.01 | locus YBR021W, strain FUR4, hits give low values 1 | locus YBR023C, strain chs3, hits give low values 1.01 | locus YBR171W, strain sec66, hits give low values 1.01 | locus YBR229C, strain ROT2, hits give low values 1 | locus YBR231C, strain swc5, hits give low values 1.01 | locus YBR279W, strain paf1, hits give low values 1.03 | locus YCL011C, strain gbp2, hits give low values 1.02 | locus YCL016C, strain dcc1, hits give low values 1.02 | locus YCL029C, strain bik1, hits give low values 1.03 | locus YCL061C, strain MRC1, hits give low values 1.02 | locus YCL069W, strain vba3, hits give low values 1.02 | locus YCR088W, strain abp1, hits give low values 1.01 | locus YDL005C, strain med2, hits give low values 1.01 | locus YDL035C, strain GPR1, hits give low values 1.07 | locus YDL040C, strain nat1, hits give low values 1.01 | locus YDL074C, strain BRE1, hits give low values 1.1 | locus YDL101C, strain DUN1, hits give low values 1 | locus YDL134C, strain PPH21, hits give low values 1.03 | locus YDL185W, strain tfp1, hits give low values 1.03 | locus YDL192W, strain arf1, hits give low values 1.04 | locus YDR001C, strain nth1, hits give low values 1.02 | locus YDR069C, strain doa4, hits give low values 1.01 | locus YDR101C, strain arx1, hits give low values 1.04 | locus YDR137W, strain rgp1, hits give low values 0.982 | locus YDR150W, strain NUM1, hits give low values 1.02 | locus YDR159W, strain sac3, hits give low values 0.98 | locus YDR162C, strain NBP2, hits give low values 1.04 | locus YDR195W, strain ref2 1.01 | locus YDR297W, strain sur2, hits give low values 1.01 | locus YDR318W, strain mcm21, hits give low values 1.02 | locus YDR334W, strain swr1, hits give low values 1.02 | locus YDR335W, strain msn5, hits give low values 1.01 | locus YDR388W, hits give low values 1.02 | locus YDR392W, strain spt3, hits give low values 0.895 | locus YDR502C, strain sam2, hits give low values 1.02 | locus YEL003W, strain gim4, hits give low values 1.01 | locus YEL037C, strain rad23, hits give low values 1.01 | locus YEL061C, strain CIN8 (second series), hits give low values 1.02 | locus YER015W, strain faa2, hits give low values 1.02 | locus YER016W, strain bim1, hits give low values 1 | locus YER110C, hits give low values 1 | locus YER111C, strain swi4, hits give low values 1.01 | locus YER155C, strain BEM2 (second series), hits give low values 1 | locus YER155C, strain BEM2, hits give low values 0.996 | locus YER167W, strain BCK2, hits give low values 1.01 | locus YFR010W, strain ubp6, hits give low values 1.01 | locus YGL078C, strain dbp3, hits give low values 0.999 | locus YGL086W, strain mad1, hits give low values 0.997 | locus YGL167C, strain pmr1, hits give low values 1.01 | locus YGL173C, strain kem1, hits give low values 1.01 | locus YGL227W, strain vid30, hits give low values 1.02 | locus YGL240W, strain doc1, hits give low values 1.01 | locus YGL248W, strain PDE1, hits give low values 1.04 | locus YGL253W, strain hxk2, hits give low values 1.01 | locus YGR135W, strain pre9, hits give low values 1.03 | locus YGR252W, strain gcn5, hits give low values 1.06 | locus YHR013C, strain ard1, hits give low values 1.02 | locus YHR027C, strain rpn1, hits give low values 1.01 | locus YHR030C, strain SLT2, hits give low values 1 | locus YHR079C, strain IRE1 (second series), hits give low values 1.01 | locus YHR094C, strain hxt1, hits give low values 1.01 | locus YHR129C, strain ARP1, hits give low values 1.03 | locus YHR142W, strain chs7, hits give low values 1.03 | locus YHR200W, strain rpn10, hits give low values 1.07 | locus YIL066C, strain RNR3, hits give low values 1.02 | locus YIL073C, strain SPO22, hits give low values 1.08 | locus YIL125W, strain kgd1, hits give low values 1.03 | locus YIR030C, strain dcg1, hits give low values 1.03 | locus YJL092W, strain hpr5, hits give low values 1.01 | locus YJL095W, strain BCK1 (second series), hits give low values 1.02 | locus YJL095W, strain BCK1, hits give low values 1.05 | locus YJL115W, strain asf1, hits give low values 1.02 | locus YJL129C, strain trk1, hits give low values 1.02 | locus YJL134W, strain LCB3, hits give low values 1 | locus YJL154C, strain vps35, hits give low values 1.01 | locus YJL164C, strain tpk1, hits give low values 1.01 | locus YJL166W, strain qcr8, hits give low values 1.01 | locus YJL168C, strain set2, hits give low values 1.02 | locus YJL187C, strain SWE1 (second series), hits give low values 1 | locus YJL187C, strain SWE1, hits give low values 1.01 | locus YJR075W, strain HOC1, hits give low values 1.03 | locus YKL009W, strain mrt4, hits give low values 0.912 | locus YKL068W, hits give low values 0.976 | locus YKL085W, strain MDH1 (second series), hits give low values 0.971 | locus YKL085W, strain MDH1, hits give low values 0.971 | locus YKL160W, strain elf1, hits give low values 1.02 | locus YKR001C, strain vps1, hits give low values 1.06 | locus YKR026C, strain gcn3, hits give low values 1 | locus YKR091W, strain srl3, hits give low values 1.01 | locus YLL001W, strain dnm1, hits give low values 1.02 | locus YLL026W, hits give low values 1 | locus YLL041C, strain sdh2, hits give low values 1.01 | locus YLR027C, strain aat2, hits give low values 1.01 | locus YLR039C, strain RIC1, hits give low values 1.2 | locus YLR058C, strain SHM2, hits give low values 1.02 | locus YLR102C, strain apc9, hits give low values 1.01 | locus YLR221C, strain rsa3, hits give low values 1.02 | locus YLR258W, strain gsy2, hits give low values 1 | locus YLR262C, strain YPT6 (second series), hits give low values 1.01 | locus YLR268W, strain sec22, hits give low values 1.05 | locus YLR320W, strain mms22, hits give low values 1.03 | locus YLR330W, strain CHS5, hits give low values 1.02 | locus YLR342W, strain FKS1 (second series), hits give low values 1.06 | locus YLR342W, strain FKS1, hits give low values 1.01 | locus YLR357W, strain rsc2, hits give low values 1.03 | locus YLR370C, strain arc18, hits give low values 1.01 | locus YLR371W, strain rom2, hits give low values 1.05 | locus YLR384C, strain iki3, hits give low values 1.01 | locus YLR418C, strain cdc73, hits give low values 1.05 | locus YML016C, strain PPZ1, hits give low values 1.01 | locus YML032C, strain rad52, hits give low values 1.03 | locus YML120C, strain ndi1, hits give low values 1.01 | locus YML124C, strain tub3, hits give low values 1.02 | locus YMR058W, strain fet3, hits give low values 1.01 | locus YMR078C, strain ctf18, hits give low values 1.01 | locus YMR125W, strain sto1, hits give low values 1.03 | locus YMR129W, hits give low values 1.01 | locus YMR205C, strain PFK2, hits give low values 1.01 | locus YMR223W, strain ubp8, hits give low values 1.06 | locus YMR231W, strain pep5, hits give low values 1 | locus YMR263W, strain SAP30, hits give low values 1.04 | locus YMR307W, strain GAS1, hits give low values 1.2 | locus YNL067W, strain RPL9B, hits give low values 1.02 | locus YNL071W, strain lat1, hits give low values 1.01 | locus YNL128W, strain TEP1, hits give low values 1.04 | locus YNL209W, strain ssb2, hits give low values 1.04 | locus YNL233W, strain BNI4, hits give low values 1.04 | locus YNL248C, strain rpa49, hits give low values 1.01 | locus YNL250W, strain rad50, hits give low values 0.961 | locus YNL271C, strain bni1, hits give low values 1.03 | locus YNL298W, strain CLA4, hits give low values 0.985 | locus YNL307C, strain MCK1, hits give low values 1.01 | locus YNL322C, strain KRE1 (second series), hits give low values 1.01 | locus YNR049C, strain mso1, hits give low values 1.01 | locus YNR052C, strain pop2, hits give low values 1.01 | locus YOL006C, strain TOP1, hits give low values 1.23 | locus YOL012C, strain htz1 0.906 | locus YOL147C, strain pex11, hits give low values 1.02 | locus YOR001W, strain rrp6, hits give low values 0.997 | locus YOR061W, strain CKA2, hits give low values 0.999 | locus YOR069W, strain VPS5, hits give low values 1.02 | locus YOR070C, strain gyp1, hits give low values 1.02 | locus YOR080W, strain dia2, hits give low values 1.01 | locus YOR083W, strain WHI5, hits give low values 1.03 | locus YOR106W, strain vam3, hits give low values 1.03 | locus YOR136W, strain idh2, hits give low values 1.02 | locus YOR144C, strain elg1, hits give low values 1.04 | locus YOR184W, strain ser1, hits give low values 1.08 | locus YOR265W, strain rbl2, hits give low values 1 | locus YOR270C, strain vph1, hits give low values 1.04 | locus YOR290C, strain snf2, hits give low values 1.01 | locus YOR316C, strain cot1, hits give low values 1.04 | locus YPL051W, strain arl3, hits give low values 0.993 | locus YPL055C, strain LGE1, hits give low values 1.12 | locus YPL078C, strain atp4, hits give low values 1.02 | locus YPL106C, strain sse1, hits give low values 1.01 | locus YPL240C, strain hsp82, hits give low values 1.01 | locus YPR119W, strain clb2, hits give low values 1.03 | locus YPR141C, strain kar3, hits give low values 1.02 | locus YPR163C, strain tif3, hits give low values 1.02 | locus YPR167C, strain met16, hits give low values 1.04 | strain wtn01, hits give low values 1.02
